# High-throughput results (PubChem BioAssay)
# Most compounds without a hit are left out; they make up all but 2.4% or so of the library.
# CRFR2-BP ag – agonists of human CRF-binding protein/CRF-R2 receptor complex. HEK293 CRF-R2/CRF-BP, calcium dye fluorescence (FLIPR); percent of saturating CRF peptide response. activation, % at 13.2 µM. 350,000 tested, 0.46% active. AID 588473;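 active = activation of at least 50%, plus an integration ratio under a set limit after plate pattern correction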;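 note: plate controls were neutral control wells without compound for no effect and CRF at EC100 for full effect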
# TMEM16A act – mouse TMEM16A channel activation, primary screen | 340,000 tested, 0.3% active | Q8BHY3 | HEK293 TMEM16A/YFP-H148Q/I152L, iodide quench fluorescence; active compounds read low | B-score at 10 µM;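 active = fluorescence-ratio B-score plate-corrected deviation score at least 3 library SD below zero, with starting fluorescence score within 5 deviations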;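 note: channel opened by trigger with iodide after compound preincubation; score built on the fluorescence ratio of max minus min over baseline; more negative score means more quench and so TMEM16A activation or potentiation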
# Target sequence (Q8BHY3 whole entry, looked up): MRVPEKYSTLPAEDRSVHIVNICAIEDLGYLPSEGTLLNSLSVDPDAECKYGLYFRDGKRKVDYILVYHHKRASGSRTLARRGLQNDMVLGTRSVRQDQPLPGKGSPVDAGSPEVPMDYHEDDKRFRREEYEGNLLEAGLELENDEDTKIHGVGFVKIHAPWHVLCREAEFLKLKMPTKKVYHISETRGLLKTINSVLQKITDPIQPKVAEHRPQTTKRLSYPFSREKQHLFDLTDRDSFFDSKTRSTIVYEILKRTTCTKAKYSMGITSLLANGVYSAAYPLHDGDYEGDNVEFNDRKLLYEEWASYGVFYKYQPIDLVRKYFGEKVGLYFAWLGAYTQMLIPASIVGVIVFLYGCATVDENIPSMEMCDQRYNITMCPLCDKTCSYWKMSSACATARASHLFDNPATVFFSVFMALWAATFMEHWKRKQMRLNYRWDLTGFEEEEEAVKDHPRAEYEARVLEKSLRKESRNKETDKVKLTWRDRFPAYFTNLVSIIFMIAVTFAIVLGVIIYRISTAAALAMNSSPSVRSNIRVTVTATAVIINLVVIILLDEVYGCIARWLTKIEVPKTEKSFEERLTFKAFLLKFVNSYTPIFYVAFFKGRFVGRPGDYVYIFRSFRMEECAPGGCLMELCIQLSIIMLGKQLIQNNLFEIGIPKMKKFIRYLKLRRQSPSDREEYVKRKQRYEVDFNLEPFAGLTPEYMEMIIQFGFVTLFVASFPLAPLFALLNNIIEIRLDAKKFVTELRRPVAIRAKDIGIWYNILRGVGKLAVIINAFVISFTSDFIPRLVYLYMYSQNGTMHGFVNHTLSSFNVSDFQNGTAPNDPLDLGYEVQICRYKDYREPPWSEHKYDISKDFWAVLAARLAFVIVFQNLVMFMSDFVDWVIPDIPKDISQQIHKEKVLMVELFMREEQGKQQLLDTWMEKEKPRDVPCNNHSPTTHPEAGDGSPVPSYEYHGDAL
# RTF Ca sens act – increases calcium sensitivity of human cardiac regulated thin filaments | P19429+P45379 | 340,000 tested, 0.24% active | activation, % at 7.2 µM | IANBD-labeled TnC RTF fluorescence at EC20 calcium; 0% EC20 calcium, 100% full calcium;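 active = activation above the mean over all tested compounds plus 3 SD, cut at about 30% in these data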;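 note: rise in fluorescence read as greater calcium sensitivity of cardiac thin filaments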
# CRFBP-R2 block – antagonists of CRF-binding protein/CRF-R2 receptor complex. HEK293 CRF-R2/CRF-BP, CRF-induced calcium fluorescence. inhibition, % at 11.8 µM. 350,000 tested, 0.59% active. AID 588475;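 active = inhibition of the ligand-induced calcium signal above about 50% at the single tested concentration, limit read from the data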
# RTF Ca sens inh – cardiac RTF calcium desensitization. IANBD-labeled cardiac RTF, Ca2+ fluorescence. inhibition, % at 7.15 µM. 340,000 tested, 0.12% active;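 active = inhibition above the mean inhibition of all tested compounds plus 3 SD, cut at about 17% in these data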;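 note: assay run at fixed EC70 calcium of 1.6 mM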
# TMEM16A inh – blocks the mouse calcium-activated chloride channel TMEM16A. HEK293 TMEM16A/YFP iodide influx fluorescence, ionomycin. normalized B-score (activity score, 25-100; higher = stronger inhibition) at 10 µM. 310,000 tested, 1.2% active;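 active = ratio plate-corrected score three or more library SD toward inhibition, starting fluorescence score within five deviations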;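 note: score derived from kinetic fluorescence span divided by baseline fluorescence per well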
# * hit, by the source's call; i = inactive; nt = no result given.
SMILES,CRFR2-BP ag,TMEM16A act,RTF Ca sens act,CRFBP-R2 block,RTF Ca sens inh,TMEM16A inh
O=C1NC(=O)C(=CN2CCc3ccccc32)C(=O)N1,2,i,7,-9,-12,i
Cn1cc(C(=O)c2ccccc2)c2ccccc21,-11,i,-4,53*,-1,i
COc1ccccc1C(=O)Nc1ccc2c(c1)CC1(C(=O)N(C)C(=O)N(C)C1=O)C1CCCN21 (stereo not drawn),182*,i,-3,-106,-2,i
Cc1ccc(N2C(=O)NC(=O)/C(=C\c3cccn3C(C)(C)C)C2=O)cc1,2,i,-2,-17,3,i
C[N+](C)(C)CC#CCN1CCCC1=O,33,-7.9*,-6,-33,2,i
Cn1ncnc2c(=O)n(C)c(=O)nc1-2,-2,i,0,16,1,25*
OC1(c2ccccc2)CCNC2CCCCC21 (stereo not drawn),4,i,-2,-21,5,i
CC(C)C1C(C#N)=C(N)Oc2c1c(=O)oc1ccccc21 (stereo not drawn),0,nt,nt,-3,nt,nt
COc1cccc2c1C(=O)c1c(O)c3c(c(O)c1C2=O)CC(O)(C(C)=NO)CC3OC1CC(N)C(O)C(C)O1 (stereo not drawn),37,i,166*,-18,-206,nt
Cc1ccccc1N1C(=O)NC(=O)/C(=C/c2ccc(N3CCOCC3)o2)C1=O,29,i,51*,-21,-61,i
C/C(Cl)=C/CC1(CN2CCCC2=O)C(=O)NC(=O)NC1=O,-2,i,2,7,-8,i
O=C(O)Cn1cc(C(=O)c2ccccc2)c2ccccc21,4,i,7,-22,-3,i
O=[N+]([O-])c1ccc(NCc2ccc(Cl)cc2)c2ccncc12,-1,i,0,13,-13,i
CCOc1cccc(=NC2CCCCC2)c2c(C)n(C)c(C)c12,1,i,nt,-4,nt,100*
Cc1cccc(C(=O)Nc2ccc3c(c2)CC2(C(=O)N(C)C(=O)N(C)C2=O)C2CCCN32)c1 (stereo not drawn),8,i,-4,-5,1,i
CCCC(C)C1C(C#N)=C(N)Oc2c1c(=O)oc1ccccc21 (stereo not drawn),-1,i,-2,21,-10,100*
CC/C(=C\C=C\[C@@H]1C=C[C@@H]2CCC[C@H]2[C@@H]1C(=O)c1ccc[nH]1)[C@@H]1O[C@@H]([C@@H](C)C(=O)O)CC[C@@H]1C,67*,nt,nt,22,nt,100*
CCCCCC[N+](=O)[O-],-2,i,-2,12,4,nt
O=[N+]([O-])c1ccc(N2CCCCCC2)c2nonc12,191*,i,316*,-136,-456,i
Cc1c2ccncc2c(C)c2c1[nH]c1ccccc12,101*,i,4,-135,10,i
CCCCCCCCCCCCCCCC[N+](C)(C)C,4,i,-2,66*,4,i
O=C1NC(=O)N(c2ccc3c(c2)OCO3)C(=O)/C1=C\c1ccc(N2CCCCC2)o1,73*,i,50*,-38,-88,i
CC[C@H](C)[C@@H]1O[C@@]2(C=CC1C)CC1C[C@@H](CC=C(C)C(O[C@H]3CC(OC)C(O[C@H]4CC(OC)C(O)C(C)O4)C(C)O3)C(C)C=CC=C3CO[C@@H]4C(O)C(C)=C[C@@H](C(=O)O1)[C@]34O)O2 (stereo partly drawn),nt,nt,nt,nt,nt,25*
C=CCN1CCC2(C)c3cc(O)ccc3CC1C2C (stereo not drawn),63*,i,0,-68,11,i
CCN(CC)c1ccc(N=Cc2c(O)n(-c3ccc(OC)cc3)c(=O)[nH]c2=O)cc1,44,i,6,-43,1,i
C=C1C(O)[C@@H]2O[C@]3(CC[C@H](/C=C/C(C)[C@@H]4CC(C)=CC5(O[C@H](C[C@@](C)(O)C(=O)O)CCC5O)O4)O3)CC[C@H]2O[C@@H]1C(O)CC(C)[C@H]1OC2(CCCCO2)CCC1C (stereo partly drawn),-1,nt,nt,8,nt,nt
CCOP(=O)(OCC)c1cc(CC)ccc1O,-2,i,-5,93*,-6,i
